Assay in all cases: PBM; 200 nM protein, PBS
Holding throughout (details): dsDNA, one strand shown

Experiment [1] concerns the target T1, SIX6 (Homo sapiens, UniProt O95475 114-200, L167I).
T1 sequence: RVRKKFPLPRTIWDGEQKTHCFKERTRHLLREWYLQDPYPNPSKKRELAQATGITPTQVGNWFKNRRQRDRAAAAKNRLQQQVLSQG

Experiment [2] addresses T2, SIX6 (Homo sapiens, UniProt O95475 114-200, L143V).
T2 sequence: T1 sequence with L30V, I54L

For experiment [3], the target named is T3, SIX6 (Homo sapiens, UniProt O95475 114-200, H141N).
T3 sequence: T1 sequence with H28N, I54L

The target in experiment [4] is T4, SIX6 (Homo sapiens, UniProt O95475 114-200, T165P).
T4 sequence: T1 sequence with T52P, I54L

The target of experiment [5] is T5, SIX6 (Homo sapiens, UniProt O95475 114-200, L167M).
T5 sequence: T1 sequence with I54M

In experiment [6] the target is T6, SIX6 (Homo sapiens, UniProt O95475 114-200, L143M).
T6 sequence: T1 sequence with L30M, I54L

The target in experiment [7] is T7, SIX6 (Homo sapiens, UniProt O95475 114-200, L143I).
T7 sequence: T1 sequence with L30I, I54L

Experiment [8] concerns the target T8, SIX6 (Homo sapiens, UniProt O95475 114-200, T165G).
T8 sequence: T1 sequence with T52G, I54L

Experiment [9] addresses T9, SIX6 (Homo sapiens, UniProt O95475 114-200, T139Q).
T9 sequence: T1 sequence with T26Q, I54L

Experiment [10] has as its target T10, SIX6 (Homo sapiens, UniProt O95475 114-200, T165A).
T10 sequence: T1 sequence with T52A, I54L

The target in experiment [11] is T11, SIX6 (Homo sapiens, UniProt O95475 114-200, L167V).
T11 sequence: T1 sequence with I54V

Experiment [12] addresses T12, SIX6 (Homo sapiens, UniProt O95475 114-200).
T12 sequence: T1 sequence with I54L

Experiment [13] concerns the target T13, SIX6 (Homo sapiens, UniProt O95475 114-200, T165I).
T13 sequence: T1 sequence with T52I, I54L

Where a chain is given by its changes, count along the chain named.

As for CTATATCA, the binding signal was 11.2 upbm affinity estimate (log intensity, higher = more binding, comparable within an allelic series) with SIX6 [1]; 10.4 upbm affinity estimate (log intensity, higher = more binding, comparable within an allelic series) in the experiment with SIX6 [2]; 11.2 upbm affinity estimate (log intensity, higher = more binding, comparable within an allelic series) in the experiment with SIX6 [3]; 9.95 upbm affinity estimate (log intensity, higher = more binding, comparable within an allelic series) with SIX6 [4]; 10.7 upbm affinity estimate (log intensity, higher = more binding, comparable within an allelic series) with SIX6 [5]; 11 upbm affinity estimate (log intensity, higher = more binding, comparable within an allelic series) in the experiment with SIX6 [6]. The binding signal was 10.4 upbm affinity estimate (log intensity, higher = more binding, comparable within an allelic series) with SIX6 [7]; 11.1 upbm affinity estimate (log intensity, higher = more binding, comparable within an allelic series) with SIX6 [8]; 11.1 upbm affinity estimate (log intensity, higher = more binding, comparable within an allelic series) with SIX6 [9]; 11 upbm affinity estimate (log intensity, higher = more binding, comparable within an allelic series) in the experiment with SIX6 [10]; 10.9 upbm affinity estimate (log intensity, higher = more binding, comparable within an allelic series) in the experiment with SIX6 [11]; 10.9 upbm affinity estimate (log intensity, higher = more binding, comparable within an allelic series) with SIX6 [12]. Further, the binding signal in the experiment with SIX6 [13] was 11.1 upbm affinity estimate (log intensity, higher = more binding, comparable within an allelic series).

In the case of GTGATACA, the binding signal with SIX6 [1] was 11.4 upbm affinity estimate (log intensity, higher = more binding, comparable within an allelic series); with SIX6 [2], 10.4 upbm affinity estimate (log intensity, higher = more binding, comparable within an allelic series); with SIX6 [3] it was 11.4 upbm affinity estimate (log intensity, higher = more binding, comparable within an allelic series); with SIX6 [4] it was 9.76 upbm affinity estimate (log intensity, higher = more binding, comparable within an allelic series); in the experiment with SIX6 [5], 10.8 upbm affinity estimate (log intensity, higher = more binding, comparable within an allelic series); with SIX6 [6] it was 11.2 upbm affinity estimate (log intensity, higher = more binding, comparable within an allelic series). For the same sequence, the binding signal was 10.4 upbm affinity estimate (log intensity, higher = more binding, comparable within an allelic series) with SIX6 [7]; 11.3 upbm affinity estimate (log intensity, higher = more binding, comparable within an allelic series) in the experiment with SIX6 [8]; 11.3 upbm affinity estimate (log intensity, higher = more binding, comparable within an allelic series) with SIX6 [9]; 11.3 upbm affinity estimate (log intensity, higher = more binding, comparable within an allelic series) in the experiment with SIX6 [10]; 11.1 upbm affinity estimate (log intensity, higher = more binding, comparable within an allelic series) with SIX6 [11]; 11 upbm affinity estimate (log intensity, higher = more binding, comparable within an allelic series) with SIX6 [12]. Further, the binding signal with SIX6 [13] is 11.2 upbm affinity estimate (log intensity, higher = more binding, comparable within an allelic series).

As to GATACCTA, the binding signal is 11.1 upbm affinity estimate (log intensity, higher = more binding, comparable within an allelic series) with SIX6 [1]; 10.3 upbm affinity estimate (log intensity, higher = more binding, comparable within an allelic series) with SIX6 [2]; 11.1 upbm affinity estimate (log intensity, higher = more binding, comparable within an allelic series) with SIX6 [3]; 9.79 upbm affinity estimate (log intensity, higher = more binding, comparable within an allelic series) with SIX6 [4]; 10.6 upbm affinity estimate (log intensity, higher = more binding, comparable within an allelic series) in the experiment with SIX6 [5]; 11.1 upbm affinity estimate (log intensity, higher = more binding, comparable within an allelic series) with SIX6 [6]. Besides, the binding signal with SIX6 [7] is 10.4 upbm affinity estimate (log intensity, higher = more binding, comparable within an allelic series); with SIX6 [8], 11.2 upbm affinity estimate (log intensity, higher = more binding, comparable within an allelic series); in the experiment with SIX6 [9], 11.2 upbm affinity estimate (log intensity, higher = more binding, comparable within an allelic series); with SIX6 [10], 11.1 upbm affinity estimate (log intensity, higher = more binding, comparable within an allelic series); with SIX6 [11], 10.9 upbm affinity estimate (log intensity, higher = more binding, comparable within an allelic series); with SIX6 [12] it was 11 upbm affinity estimate (log intensity, higher = more binding, comparable within an allelic series). Further, the binding signal with SIX6 [13] is 10.9 upbm affinity estimate (log intensity, higher = more binding, comparable within an allelic series).

In the case of ACATATCA, the binding signal with SIX6 [1] is 11.3 upbm affinity estimate (log intensity, higher = more binding, comparable within an allelic series); with SIX6 [2] it was 10.4 upbm affinity estimate (log intensity, higher = more binding, comparable within an allelic series); in the experiment with SIX6 [3], 11.3 upbm affinity estimate (log intensity, higher = more binding, comparable within an allelic series); with SIX6 [4] it was 9.99 upbm affinity estimate (log intensity, higher = more binding, comparable within an allelic series); with SIX6 [5] it was 10.7 upbm affinity estimate (log intensity, higher = more binding, comparable within an allelic series); in the experiment with SIX6 [6], 11.1 upbm affinity estimate (log intensity, higher = more binding, comparable within an allelic series). Also, the binding signal in the experiment with SIX6 [7] was 10.4 upbm affinity estimate (log intensity, higher = more binding, comparable within an allelic series); in the experiment with SIX6 [8], 11.3 upbm affinity estimate (log intensity, higher = more binding, comparable within an allelic series); with SIX6 [9], 11.3 upbm affinity estimate (log intensity, higher = more binding, comparable within an allelic series); with SIX6 [10], 11.2 upbm affinity estimate (log intensity, higher = more binding, comparable within an allelic series); with SIX6 [11] it was 11.1 upbm affinity estimate (log intensity, higher = more binding, comparable within an allelic series); in the experiment with SIX6 [12] it was 11.1 upbm affinity estimate (log intensity, higher = more binding, comparable within an allelic series). Moreover, the binding signal in the experiment with SIX6 [13] was 11.1 upbm affinity estimate (log intensity, higher = more binding, comparable within an allelic series).

For GCCGCCCC, the binding signal with SIX6 [1] is 9.02 upbm affinity estimate (log intensity, higher = more binding, comparable within an allelic series); in the experiment with SIX6 [2] it was 9.06 upbm affinity estimate (log intensity, higher = more binding, comparable within an allelic series); in the experiment with SIX6 [3], 8.99 upbm affinity estimate (log intensity, higher = more binding, comparable within an allelic series); in the experiment with SIX6 [4] it was 9.17 upbm affinity estimate (log intensity, higher = more binding, comparable within an allelic series); with SIX6 [5], 9.05 upbm affinity estimate (log intensity, higher = more binding, comparable within an allelic series); in the experiment with SIX6 [6], 9.03 upbm affinity estimate (log intensity, higher = more binding, comparable within an allelic series). For the same sequence, the binding signal with SIX6 [7] was 8.92 upbm affinity estimate (log intensity, higher = more binding, comparable within an allelic series); in the experiment with SIX6 [8] it was 9.03 upbm affinity estimate (log intensity, higher = more binding, comparable within an allelic series); with SIX6 [9], 8.98 upbm affinity estimate (log intensity, higher = more binding, comparable within an allelic series); in the experiment with SIX6 [10], 9.08 upbm affinity estimate (log intensity, higher = more binding, comparable within an allelic series); with SIX6 [11], 8.99 upbm affinity estimate (log intensity, higher = more binding, comparable within an allelic series); with SIX6 [12], 8.93 upbm affinity estimate (log intensity, higher = more binding, comparable within an allelic series). Besides, the binding signal with SIX6 [13] is 9.05 upbm affinity estimate (log intensity, higher = more binding, comparable within an allelic series).

On to CGATACCC, for which the binding signal with SIX6 [1] is 11.2 upbm affinity estimate (log intensity, higher = more binding, comparable within an allelic series); with SIX6 [2] it was 10.2 upbm affinity estimate (log intensity, higher = more binding, comparable within an allelic series); in the experiment with SIX6 [3] it was 11.3 upbm affinity estimate (log intensity, higher = more binding, comparable within an allelic series); with SIX6 [4] it was 9.23 upbm affinity estimate (log intensity, higher = more binding, comparable within an allelic series); in the experiment with SIX6 [5] it was 10.4 upbm affinity estimate (log intensity, higher = more binding, comparable within an allelic series); with SIX6 [6], 11 upbm affinity estimate (log intensity, higher = more binding, comparable within an allelic series). Besides, the binding signal is 10.4 upbm affinity estimate (log intensity, higher = more binding, comparable within an allelic series) in the experiment with SIX6 [7]; 11.3 upbm affinity estimate (log intensity, higher = more binding, comparable within an allelic series) with SIX6 [8]; 11.4 upbm affinity estimate (log intensity, higher = more binding, comparable within an allelic series) in the experiment with SIX6 [9]; 11.2 upbm affinity estimate (log intensity, higher = more binding, comparable within an allelic series) with SIX6 [10]; 10.9 upbm affinity estimate (log intensity, higher = more binding, comparable within an allelic series) in the experiment with SIX6 [11]; 11.1 upbm affinity estimate (log intensity, higher = more binding, comparable within an allelic series) with SIX6 [12]. The binding signal in the experiment with SIX6 [13] is 11 upbm affinity estimate (log intensity, higher = more binding, comparable within an allelic series).

(Values after paper PMC11006913.)
